Screen size: about 5,500 compounds; about 2,000 (36%) were called active. Roughly 18% stayed inconclusive and do not appear here. Cut-off read from the data, not from the text of the source: active = normalized growth mostly below about 0.91 (no sharp cut-off); inconclusive = no clear call, values can overlap the other calls; inactive = mostly above about 0.92. Some of the results follow.
Assay: chemical genetic growth profiling, strain panel (AID 1159580);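 note: tested at 20 µM; growth read once vehicle control cultures reached saturation at 30 °C; 1 = growth at the plate median or of vehicle wells; lower values mean less growth of the strain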
Conditions: S. cerevisiae deletion strains, growth OD

Measured: normalized growth

CNCCC(Oc1ccccc1C)c1ccccc1 (configuration not stated)
inactive: locus YAL040C, strain CLN3, active compounds read low 0.978 | locus YCL061C, strain MRC1 (second series), active compounds read low 0.995 | locus YDR150W, strain NUM1, active compounds read low 0.994 | locus YDR363W, strain ESC2, active compounds read low 0.968 | locus YER002W, strain NOP16, active compounds read low 0.995 | locus YMR263W, strain SAP30, active compounds read low 0.982 | locus YMR307W, strain GAS1, active compounds read low 0.971 | locus YNL128W, strain TEP1, active compounds read low 1.05 | locus YNL153C, strain GIM3, active compounds read low 0.984 | locus YNL175C, strain NOP13, active compounds read low 1.04 | locus YNL197C, strain WHI3, active compounds read low 1.02 | locus YNL224C, strain SQS1, active compounds read low 1.08 | locus YNL322C, strain KRE1, active compounds read low 0.96 | locus YOR083W, strain WHI5 (second series), active compounds read low 1 | locus YPL055C, strain LGE1, active compounds read low 0.984 | locus YPL241C, strain CIN2, active compounds read low 1

C/C(=N/NC(N)=S)c1csc(-c2ccccc2)n1
active: locus YHR030C, strain SLT2, active compounds read low 1.46 [resistant]
inactive: locus YAR019C, strain CDC15, active compounds read low 0.917 | locus YBL105C, strain PKC1, active compounds read low 0.947 | locus YBR135W, strain CKS1, active compounds read low 0.948 | locus YBR136W, strain MEC1, active compounds read low 0.941 | locus YBR160W, strain CDC28, active compounds read low 0.942 | locus YDL017W, strain CDC7, active compounds read low 0.962 | locus YDL028C, strain MPS1, active compounds read low 0.948 | locus YDL101C, strain DUN1, active compounds read low 0.931 | locus YDL108W, strain KIN28, active compounds read low 0.942 | locus YDL132W, strain cdc53, active compounds read low 0.942 | locus YDL214C, strain PRR2, active compounds read low 0.834 | locus YDR052C, strain DBF4, active compounds read low 0.944 | locus YDR054C, strain cdc34, active compounds read low 0.898 | locus YDR226W, strain ADK1, active compounds read low 0.961 | locus YDR477W, strain SNF1, active compounds read low 0.816 | locus YER123W, strain YCK3, active compounds read low 0.698 | locus YER133W, strain GLC7, active compounds read low 0.791 | locus YFL009W, strain cdc4, active compounds read low 0.913 | locus YFL029C, strain CAK1, active compounds read low 0.935 | locus YFR003C, strain YPI1, active compounds read low 0.948 | locus YFR019W, strain FAB1, active compounds read low 0.895 | locus YFR028C, strain CDC14, active compounds read low 0.936 | locus YGR040W, strain KSS1, active compounds read low 0.823 | locus YGR052W, strain FMP48, active compounds read low 0.96 | locus YGR092W, strain DBF2, active compounds read low 0.545 | locus YHR079C, strain IRE1, active compounds read low 0.663 | locus YHR082C, strain KSP1, active compounds read low 1.19 | locus YHR205W, strain SCH9, active compounds read low 0.978 | locus YIL147C, strain SLN1, active compounds read low 0.937 | locus YJL095W, strain BCK1, active compounds read low 0.993 | locus YJL128C, strain PBS2, active compounds read low 1.02 | locus YJL157C, strain FAR1, active compounds read low 0.802 | locus YJR016C, strain ILV3, active compounds read low 0.935 | locus YJR066W, strain TOR1 (second series), active compounds read low 0.625 | locus YJR066W, strain TOR1, active compounds read low 1.01 | locus YKL048C, strain ELM1, active compounds read low 0.948 | locus YKL067W, strain YNK1, active compounds read low 0.864 | locus YKL101W, strain HSL1, active compounds read low 0.886 | locus YKL193C, strain SDS22, active compounds read low 0.932 | locus YKL203C, strain TOR2, active compounds read low 0.852 | locus YLR113W, strain HOG1, active compounds read low 0.964 | locus YLR133W, strain CKI1, active compounds read low 0.863 | locus YLR403W, strain SFP1, active compounds read low 0.717 | locus YML070W, strain DAK1, active compounds read low 0.884 | locus YMR001C, strain CDC5, active compounds read low 0.935 | locus YMR205C, strain PFK2 (second series), active compounds read low 0.883 | locus YMR277W, strain FCP1, active compounds read low 0.914 | locus YNL006W, strain LST8, active compounds read low 0.949 | locus YNL020C, strain ARK1, active compounds read low 0.846 | locus YNL161W, strain CBK1, active compounds read low 0.925 | locus YNL183C, strain NPR1, active compounds read low 0.883 | locus YNL207W, strain RIO2, active compounds read low 0.931 | locus YNL222W, strain SSU72, active compounds read low 0.925 | locus YNL307C, strain MCK1 (second series), active compounds read low 0.754 | locus YOL078W, strain AVO1, active compounds read low 0.92 | locus YOL136C, strain PFK27, active compounds read low 0.837 | locus YOR061W, strain CKA2, active compounds read low 0.829 | locus YOR119C, strain RIO1, active compounds read low 0.823 | locus YOR231W, strain MKK1, active compounds read low 0.739 | locus YOR329C, strain SCD5, active compounds read low 0.943 | locus YPL031C, strain PHO85, active compounds read low 0.776 | locus YPL153C, strain RAD53, active compounds read low 0.789 | locus YPL204W, strain HRR25, active compounds read low 0.774 | locus YPL209C, strain IPL1, active compounds read low 0.945 | locus YPL256C, strain CLN2, active compounds read low 1.05 | locus YPR025C, strain CCL1, active compounds read low 0.95 | locus YPR106W, strain ISR1, active compounds read low 0.945 | locus YPR111W, strain DBF20, active compounds read low 0.968 | strain NNK1, active compounds read low 0.969 | strain TSCII, active compounds read low 0.914
